# Paper PMC7819943, “Rice protein-binding microarrays: a tool to detect cis-acting elements near promoter regions in rice”
# The full ranking holds about 68,000 sequences; the median of “fluorescence intensity (a.u.)” is about 9,100, and the highest 2% start at about 16,000. Only a selection was taken, and the highest values are over-represented in it overall.
# Target: OsWRKY34 (Oryza sativa, UniProt Q0JBA9 1-250)
# Experiment: protein-binding microarray (RPBM); PBS, 2% BSA, 51.3 ng/ul salmon testes DNA, 50 uM zinc acetate, 200 nM TF, 25 C, 1 h; high values mean tight binding
# Conditions: protein: recombinant; tags: N-terminal polyhistidine and DsRed monomer fusion (pET32a); label: CyDye5-dUTP incorporated in the synthesized complementary strand; 3' TTTTT single-stranded linker to array surface; dsDNA, one strand shown
# Summary of the method: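 Transcription factors, each fused N-terminally to a polyhistidine tag and DsRed, were expressed in E. coli BL21-CodonPlus and purified on Ni–NTA. A custom Agilent array was made double-stranded by primer extension with Cy5-dUTP and blocked with 2% BSA. It was incubated with 200 nM protein in PBS, 2% BSA, salmon testes DNA and 50 µM zinc acetate at 25 °C for 1 h, then washed. The binding signal is per-feature fluorescence intensity (arbitrary units) read on an Axon 4000B scanner.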
# Sequence of OsWRKY34 (Q0JBA9 entry or part of it): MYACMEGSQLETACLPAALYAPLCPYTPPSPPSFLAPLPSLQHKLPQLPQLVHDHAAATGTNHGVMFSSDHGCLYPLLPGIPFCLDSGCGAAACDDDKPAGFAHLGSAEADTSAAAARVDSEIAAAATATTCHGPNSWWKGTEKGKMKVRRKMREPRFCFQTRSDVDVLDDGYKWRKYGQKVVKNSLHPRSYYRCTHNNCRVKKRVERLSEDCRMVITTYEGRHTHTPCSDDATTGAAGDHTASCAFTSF
row,Sequence,binding signal
1,TCCAACTTGGGGAGGGAGGGCCGTTTCAGCTCGGGCTTTTCGGAGTCACCTAGTGCAG,17200 fluorescence intensity (a.u.)
2,CGATGAGGAGGAGGAGGGGCAACAGTGTTAGGGTGGATTTCGGAGTCACCTAGTGCAG,12100 fluorescence intensity (a.u.)
3,TTTGTTTCTTGTTCTAGAGGGTTTCCTAAGGTGTTTAGGACGGAGTCACCTAGTGCAG,9940 fluorescence intensity (a.u.)
4,CCTGCTATTGTACCTGCTCTAAGCCAGCTATAACCATATACGGAGTCACCTAGTGCAG,8170 fluorescence intensity (a.u.)
5,CTCAGTATTGGGTTGGGTGGTGGTGGCGGCGGTGGCAGTGCGGAGTCACCTAGTGCAG,13700 fluorescence intensity (a.u.)
6,TGGGAGGAGGGAGGGAGGAGGAGGGCGGAGATAGGTGGTGCGGAGTCACCTAGTGCAG,11400 fluorescence intensity (a.u.)
7,GTCATACCACCTTACTTTTTACGTTTGAATCACCATTCTACGGAGTCACCTAGTGCAG,10900 fluorescence intensity (a.u.)
8,GCTGCGCACCTAATGCTACTGTTTTGTTAGTATTTATTTACGGAGTCACCTAGTGCAG,8460 fluorescence intensity (a.u.)
9,CTTCCAGGCAGTTGTTCTGTATCCTCTTCTTGTTGCAACACGGAGTCACCTAGTGCAG,8920 fluorescence intensity (a.u.)
10,CATTACTTTTTTGGTGGACTTGCAAAAACATGGGCATTTTCGGAGTCACCTAGTGCAG,8680 fluorescence intensity (a.u.)
11,ATCAACCAGTAATCAATTGACCAAGCGGTTCTTGCGCCTACGGAGTCACCTAGTGCAG,9780 fluorescence intensity (a.u.)
12,ACATGGGAATTTTGGTGGGATGGGGATGGGGATGGGGAATCGGAGTCACCTAGTGCAG,34000 fluorescence intensity (a.u.)
13,CGTCGGTAGGGAGGAGGAGGAGGAGGAGGTGGTGGTGGTGCGGAGTCACCTAGTGCAG,12000 fluorescence intensity (a.u.)
14,AACGGTCAAACATGTGCTAAAAAGTCAACGGTGTCAAATACGGAGTCACCTAGTGCAG,18600 fluorescence intensity (a.u.)
15,TGTTATGCAAATGTGCAAATGCAAAAGTTGGCCGCAAGAACGGAGTCACCTAGTGCAG,17600 fluorescence intensity (a.u.)
16,GAATGTTGATGCTGTTGATGCATGCACCTGCCGAAGGCCGCGGAGTCACCTAGTGCAG,9170 fluorescence intensity (a.u.)
17,ATTCTAGTAGTAGTTGTTTATCTTTGTTCTGTTGTTTCTTCGGAGTCACCTAGTGCAG,8520 fluorescence intensity (a.u.)
18,TGTTTGGTGCTGTCGGTACATGGGTGGTGGTTTTTTCTTTCGGAGTCACCTAGTGCAG,17500 fluorescence intensity (a.u.)
19,GGTTTGTTTGTCGTTCATGTGACGAGCGCATCCGTTTTCCCGGAGTCACCTAGTGCAG,9140 fluorescence intensity (a.u.)
20,TAGCTTTGGAGGAGGAGGAGGAGGAGGGGCGCGAGCCATGCGGAGTCACCTAGTGCAG,10800 fluorescence intensity (a.u.)
21,CTGCTGCAGTTGAGCTGTACTGTTTTGGTGGGTTGGTTTTCGGAGTCACCTAGTGCAG,13900 fluorescence intensity (a.u.)

row,Sequence,binding signal
1,ACCTCTGTTTTTAATAGATGACGTGTCGTTGACTTTTTATCGGAGTCACCTAGTGCAG,13300 fluorescence intensity (a.u.)
2,AGCACATATTTGACCGTTCGTCTTATTCAAAAACTTTTATCGGAGTCACCTAGTGCAG,8540 fluorescence intensity (a.u.)
3,AATTTTCTTAAAATTTGAGGTTTAGTTTGACTTTCTTTTTCGGAGTCACCTAGTGCAG,9400 fluorescence intensity (a.u.)
4,GCGGATTTCCTTTCTAAACGTGCCAACGATGTGTTCTTGTCGGAGTCACCTAGTGCAG,8250 fluorescence intensity (a.u.)
5,ACAGCTTGCCGCCACCACCACACCACGCCGCTCGCCGCCCCGGAGTCACCTAGTGCAG,8950 fluorescence intensity (a.u.)
6,TGTGGTGGCGAGCGGCACGGAGGCGGGGCGGTGGAGGGAGCGGAGTCACCTAGTGCAG,9670 fluorescence intensity (a.u.)
7,ATATATATATATATATATATATGTGTGTGTGTGTGTGTCCCGGAGTCACCTAGTGCAG,14500 fluorescence intensity (a.u.)
8,GGTGGGAGCACGATGCGGGACGTGGGGTGGGATCGGAAGCCGGAGTCACCTAGTGCAG,8590 fluorescence intensity (a.u.)
9,TACCGCCTGAAATCCAACATTATTATGCACTGTAATTTACCGGAGTCACCTAGTGCAG,8170 fluorescence intensity (a.u.)
10,ACGCAGGGGAGGGAGGGAGCGGTGGTGGTGGCGGCGGCGCCGGAGTCACCTAGTGCAG,14000 fluorescence intensity (a.u.)
11,TCTTTTACACTTCATTTATTTTTTCATGCACCAAGGCTTACGGAGTCACCTAGTGCAG,9810 fluorescence intensity (a.u.)
12,GTCGGGTTCGGGTACTGTTGATGCTGATCGAGATGGTCCTCGGAGTCACCTAGTGCAG,8650 fluorescence intensity (a.u.)
13,CTTCTTCCACTTGAAGCTTTTTCTCTCTTGGTCTTATCCTCGGAGTCACCTAGTGCAG,9690 fluorescence intensity (a.u.)
14,GGGGAGGCGGGGTGGCGGGAGGGAAGGCGGCGGCGGCGCCCGGAGTCACCTAGTGCAG,12700 fluorescence intensity (a.u.)
15,TTGTGTATTGGTGCTGTCGGTGCATGGGTGGTGGTTTTTTCGGAGTCACCTAGTGCAG,20700 fluorescence intensity (a.u.)
16,ACACCTTCAATCGCTCTCTCATGAATTAACCGAACAAGACCGGAGTCACCTAGTGCAG,9340 fluorescence intensity (a.u.)
17,ACCCCAACGCAACCACTCTTCTCTACTACAATCGTTACTCCGGAGTCACCTAGTGCAG,9310 fluorescence intensity (a.u.)
18,TCTTCATTTCCGTGTTCAGCAGCTTTGCAATAATTTCTATCGGAGTCACCTAGTGCAG,11900 fluorescence intensity (a.u.)
19,TGAATTTGTGGTTTTTTTTGGGGAGGGTTTTTTTTTTCTTCGGAGTCACCTAGTGCAG,34600 fluorescence intensity (a.u.)
20,ATTCTGATTGGGTGTGGTTGGTTTGATTTTCTGTTAAGCACGGAGTCACCTAGTGCAG,11700 fluorescence intensity (a.u.)
21,GGTGGGCGGAGTGGGAGGGGAGGCATCGGCGCCTCGGTGGCGGAGTCACCTAGTGCAG,16800 fluorescence intensity (a.u.)
